Laboratory results taken from PubChem BioAssay (NCI).
About 83,000 compounds went through this panel and 20% of them were active in at least one assay; those are over-represented in the sample as a whole.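 Values shown are percent growth following 48 h exposure of cells in 96-well plates to a single concentration of compound; below 10 was considered active.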 Calls of active or inactive are those of the source.

Key:
Assay in all cases: NCI-60 one-dose screen, 48 h (100 = growth as untreated, 0 = no growth, -100 = all killed)
Conditions in all cases: 10 µM unless noted
HCT-15 colon = system: HCT-15 colon
HT29 colon = system: HT29 colon
SNB-75 CNS = system: SNB-75 CNS
SNB-19 CNS = system: SNB-19 CNS
U251 CNS = system: U251 CNS
PC-3 prostate = system: PC-3 prostate
SK-MEL-5 melanoma = system: SK-MEL-5 melanoma
UACC-62 melanoma = system: UACC-62 melanoma
LOX IMVI melanoma = system: LOX IMVI melanoma
SK-MEL-28 melanoma = system: SK-MEL-28 melanoma
SK-MEL-2 melanoma = system: SK-MEL-2 melanoma
EKVX NSCLC = system: EKVX NSCLC
SN12C renal = system: SN12C renal
UO-31 renal = system: UO-31 renal
TK-10 renal = system: TK-10 renal
ACHN renal = system: ACHN renal
CAKI-1 renal = system: CAKI-1 renal
A498 renal = system: A498 renal
MOLT-4 leukemia = system: MOLT-4 leukemia
CCRF-CEM leukemia = system: CCRF-CEM leukemia

Measured: growth

COc1ccc(/C=C(\C(=O)NCc2cccnc2)S(=O)(=O)c2ccccc2)cc1OC
active: HT29 colon 9.86% | LOX IMVI melanoma 4.04%
inactive: HCT-15 colon 28.3% | SNB-75 CNS 54.2% | SNB-19 CNS 38.4% | U251 CNS 32.2% | PC-3 prostate 36.5% | SK-MEL-5 melanoma 64.6% | UACC-62 melanoma 34.9% | SK-MEL-28 melanoma 34.6% | SK-MEL-2 melanoma 54.6% | EKVX NSCLC 38.9% | SN12C renal 10.9% | UO-31 renal 38.8% | TK-10 renal 46.4% | ACHN renal 52.8% | CAKI-1 renal 36.1% | A498 renal 51% | MOLT-4 leukemia 39.3%

CN(C)CCCn1c2c(c3ccncc3c1=O)C(=O)c1ccccc1-2
inactive: SNB-75 CNS 21% | EKVX NSCLC 82.7% | TK-10 renal 12.8% | CAKI-1 renal 10.8% | A498 renal 58%
active: HCT-15 colon 2.9% | HT29 colon 2.14% | SNB-19 CNS 1.91% | U251 CNS 0.267% | PC-3 prostate -18.5% | SK-MEL-5 melanoma -94.3% | UACC-62 melanoma -56.7% | LOX IMVI melanoma -42.3% | SK-MEL-28 melanoma -43.1% | SK-MEL-2 melanoma -4.66% | SN12C renal 6.53% | UO-31 renal -37.4% | CCRF-CEM leukemia 1.34% | MOLT-4 leukemia -15%

O=C(NCCCCO)c1cncnc1Nc1ccc2c(ccn2Cc2cccc(F)c2)c1
inactive: HCT-15 colon 85.1% | HT29 colon 99.9% | SNB-75 CNS 85% | SNB-19 CNS 85.1% | U251 CNS 94.7% | PC-3 prostate 86% | SK-MEL-5 melanoma 95.2% | UACC-62 melanoma 80.4% | LOX IMVI melanoma 93.7% | SK-MEL-28 melanoma 100% | SK-MEL-2 melanoma 106% | EKVX NSCLC 85.1% | SN12C renal 87.7% | UO-31 renal 67% | TK-10 renal 98.7% | ACHN renal 86.3% | CAKI-1 renal 79.8% | A498 renal 69.5% | MOLT-4 leukemia 88.3%

O=C(Nc1ccccc1O)c1ccc(CNc2ccnc(C(F)(F)F)c2)cc1
inactive: HCT-15 colon 67.5% | HT29 colon 75.8% | SNB-75 CNS 55.9% | SNB-19 CNS 68% | U251 CNS 60.3% | PC-3 prostate 57.7% | SK-MEL-5 melanoma 38.1% | UACC-62 melanoma 32.8% | LOX IMVI melanoma 52.7% | SK-MEL-28 melanoma 69.9% | SK-MEL-2 melanoma 52.4% | EKVX NSCLC 52.7% | SN12C renal 48.8% | UO-31 renal 29.2% | TK-10 renal 96.2% | ACHN renal 43% | CAKI-1 renal 29.6% | A498 renal 66.4%
active: MOLT-4 leukemia 9.24%

CSc1nc(-c2ccco2)c(C#N)c(=O)n1C
inactive: HCT-15 colon 98.1% | HT29 colon 113% | SNB-75 CNS 89.3% | SNB-19 CNS 93.7% | U251 CNS 103% | PC-3 prostate 94.4% | SK-MEL-5 melanoma 101% | UACC-62 melanoma 99.5% | LOX IMVI melanoma 97.2% | SK-MEL-28 melanoma 109% | SK-MEL-2 melanoma 94.3% | EKVX NSCLC 98.4% | SN12C renal 110% | UO-31 renal 112% | TK-10 renal 104% | ACHN renal 100% | CAKI-1 renal 89.2% | A498 renal 103% | MOLT-4 leukemia 95.1%

C=CCN=c1sc(-c2ccc3ccccc3c2)cn1NC(=O)c1cc2ccc1CCc1ccc(cc1)CC2
active: SK-MEL-5 melanoma -10.1%
inactive: HCT-15 colon 49.5% | HT29 colon 30.1% | SNB-75 CNS 53.3% | SNB-19 CNS 66.8% | U251 CNS 53.9% | PC-3 prostate 37.8% | UACC-62 melanoma 52.7% | LOX IMVI melanoma 59.9% | SK-MEL-28 melanoma 72.2% | SK-MEL-2 melanoma 85.6% | EKVX NSCLC 58.2% | SN12C renal 74.3% | UO-31 renal 42.3% | TK-10 renal 79.7% | ACHN renal 72.3% | CAKI-1 renal 60.9% | A498 renal 62.7% | MOLT-4 leukemia 45.3%

O=C(c1ccc(Br)cc1)C(Br)C(c1ccc(Cl)cc1)C(c1ccccc1)[N+](=O)[O-] (configuration not stated)
inactive: HCT-15 colon 84.8% | HT29 colon 87.3% | SNB-75 CNS 89.4% | SNB-19 CNS 93.9% | U251 CNS 96.9% | PC-3 prostate 76.5% | SK-MEL-5 melanoma 86.6% | UACC-62 melanoma 71.8% | LOX IMVI melanoma 102% | SK-MEL-28 melanoma 97.7% | SK-MEL-2 melanoma 110% | EKVX NSCLC 79.9% | SN12C renal 101% | UO-31 renal 79% | TK-10 renal 103% | ACHN renal 102% | CAKI-1 renal 88.7% | A498 renal 87.5% | MOLT-4 leukemia 89.7%

O=C1/C(=C/c2ccccn2)SC(=S)N1N1CCOCC1
inactive: HCT-15 colon 102% | HT29 colon 103% | SNB-75 CNS 90.4% | SNB-19 CNS 101% | U251 CNS 98.1% | PC-3 prostate 94.6% | SK-MEL-5 melanoma 99.2% | UACC-62 melanoma 92.8% | LOX IMVI melanoma 97.8% | SK-MEL-28 melanoma 105% | SK-MEL-2 melanoma 89.8% | EKVX NSCLC 90.6% | SN12C renal 93.6% | UO-31 renal 71.9% | TK-10 renal 98.5% | CAKI-1 renal 92.6% | A498 renal 102% | CCRF-CEM leukemia 84.2% | MOLT-4 leukemia 101%
